Rtt109 HAT inh: inhibitors of C. albicans Rtt109/Vps75 HAT, primary screen, biochemical, ThioGlo CoA-SH fluorescence, plate reader. Histone acetyltransferase RTT109 (Candida albicans (strain SC5314 / ATCC MYA-2876)), …. purified Rtt109/Vps75, 4 h. inhibition, % at 34.9 µM. 330,000 compounds, 0.16% hits. AID 540336, 2011;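 active means inhibition of at least 50% in every replicate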
LANA-H2A inh: blockers of LANA interaction with H2A/H2B – biochemical, FP readout, HTS, primary screen; Protein LANA1 (Human herpesvirus 8 type P (isolate GK18)), Q9QR71; cell-free LANA-H2A/H2B peptide, fluorescence polarization; inhibition, % (test concentration not listed); 320,000 compounds, 0.6% hits; AID 2629, 2010; in the data active means inhibition mostly above about 10%, no sharp cut-off; inactive means mostly below about 6.7%
rCAG binder: binders of r(CAG) RNA repeats, primary screen, biochemical, fluorescence. AID 651821, 2012. inhibition, % at 3 µM. r(CAG) RNA repeat, TO-PRO-1 dye displacement fluorescence. 370,000 compounds, 1.3% hits;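 active means inhibition above the plate cutoff, the mean of all test compounds on that plate plus 3 SD, cut at about 35% in these data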;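 further: 0% = DMSO alone and 100% = 100 µM mitoxantrone as full dye displacement; higher means more dye released from RNA so lower well fluorescence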
ALR inh: inhibitors of human ALR sulfhydryl oxidase, primary screen, biochemical, H2O2 detection, HRP-luminol luminescence, single point; FAD-linked sulfhydryl oxidase ALR (Homo sapiens), P55789; 290,000 compounds, 3.8% hits; inhibition, % (no concentration beside the values); purified ALR, DTT oxidation;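 active means mean replicate inhibition above about 79%, with every replicate also reaching it, limit read from the data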
PRMT1 inh: PRMT1 methyltransferase inhibitors, primary screen, biochemical, fluorescence polarization | Protein arginine N-methyltransferase 1 (Homo sapiens), Q99873 | recombinant PRMT1, activity-based probe fluorescence polarization | inhibition, % at 2.79 µM | 370,000 compounds, 1.3% hits;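 active means inhibition above about 21% made by adding two undisclosed values, limit read from the data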
ABHD5-PLIN5 inh: ABHD5-PLIN5 interaction inhibitors, primary screen, cell lysate, split luciferase complementation, luminescence. Split G. princeps luciferase complementation, 4 h. AID 602281, 2012. 360,000 compounds, 0.78% hits. inhibition, % at 4 µM;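 active means inhibition above the mean inhibition across every tested compound plus 3 SD, cut at about 22% in these data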;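 further: 0% = DMSO only wells and the 100% control is not disclosed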
Target sequence (Q00G26 whole entry, looked up): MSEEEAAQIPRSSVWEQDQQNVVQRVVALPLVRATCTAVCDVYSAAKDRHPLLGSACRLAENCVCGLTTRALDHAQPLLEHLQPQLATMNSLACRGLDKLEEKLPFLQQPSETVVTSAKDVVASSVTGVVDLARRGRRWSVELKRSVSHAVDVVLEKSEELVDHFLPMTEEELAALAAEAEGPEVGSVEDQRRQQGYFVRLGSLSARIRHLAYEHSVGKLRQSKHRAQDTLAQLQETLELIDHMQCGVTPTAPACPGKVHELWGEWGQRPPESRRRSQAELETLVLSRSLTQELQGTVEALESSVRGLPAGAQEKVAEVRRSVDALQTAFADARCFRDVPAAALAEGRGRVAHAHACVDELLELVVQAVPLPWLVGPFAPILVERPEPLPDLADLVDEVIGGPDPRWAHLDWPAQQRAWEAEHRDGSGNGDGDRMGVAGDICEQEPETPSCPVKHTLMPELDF
Target sequence (Q8WTS1 whole entry, looked up): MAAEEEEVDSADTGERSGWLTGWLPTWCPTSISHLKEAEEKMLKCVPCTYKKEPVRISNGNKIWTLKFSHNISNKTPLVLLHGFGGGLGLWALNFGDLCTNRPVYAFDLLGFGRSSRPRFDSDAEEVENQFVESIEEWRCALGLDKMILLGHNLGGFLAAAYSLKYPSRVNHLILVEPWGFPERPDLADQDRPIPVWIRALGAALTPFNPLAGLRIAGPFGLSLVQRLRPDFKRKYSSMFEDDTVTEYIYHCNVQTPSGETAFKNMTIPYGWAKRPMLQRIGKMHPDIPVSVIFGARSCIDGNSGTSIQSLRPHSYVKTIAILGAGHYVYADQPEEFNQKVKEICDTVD
PRMT1 confirm: PRMT1 methyltransferase inhibitors, confirmation, biochemical, fluorescence polarization, triplicate; shares compounds with PRMT1 inh; recombinant His-PRMT1, activity-based probe fluorescence polarization; inhibition, % at 2.79 µM; 3,300 compounds, 42% hits; AID 687036, 2013;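 active means mean inhibition across replicates above the hit cutoff derived for the earlier primary screen, cut at about 22% in these data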
Active calls of the source: *; i = inactive; ? = inconclusive; nt = no result shown. In the library only some 5.9% were active in any assay of this set; here they are far more common.

SMILES | Rtt109 HAT inh | LANA-H2A inh | rCAG binder | ALR inh | PRMT1 inh | ABHD5-PLIN5 inh | PRMT1 confirm
N=C1/C(=C\c2coc3ccccc3c2=O)C(=O)N=C2SC=CN12 | 6.7 | 9.2 | -125.6 | 40.5 | 36.4* | -2.4 | 31.6*
CCNc1nc(NC(C)(C)C)nc(N2CCCC2)n1 | -1.5 | 0.4 | -10.8 | -1.8 | 31.7* | -0.5 | 2.8
O=C1N=C(N2C=CC(=C3C=CNC=C3)C=C2)/C(=C/N=NC(=O)c2ccccc2O)S1 | -1.2 | 13.8 | 1.5 | nt | 39.5* | -3.7 | 23.1*
CCCCCCCCN1C(=O)[C@@H](CC(=O)NCCc2ccccc2OC)C[C@@]2(C(=O)OC)C1=C[C@H](C(C)C)O[C@@H]2C1CC1 | nt | nt | 11.2 | nt | -1.1 | nt | nt
COC(=O)COc1ccc2c(c1)O/C(=C\c1ccco1)C2=O | -1.5 | 3.4 | 28.8 | 8.7 | 31.3* | 11.1 | 1.3
O=C(CCC(=O)c1cccs1)NCCc1ccc(F)cc1 | -4.0 | 4.4 | 8.6 | nt | 26.3* | 0.8 | -1.8
O=C(CSc1ncnc2ccccc12)NCc1ccc2c(c1)OCO2 | -0.8 | 0.7 | -1.0 | 25.1 | -1.8 | 4.3 | nt
O=C(NCC1CC1)C1Cc2c(-c3ccc4c(c3)OCO4)ccnc2O1 (stereo not drawn) | nt | nt | 1.6 | nt | 1.4 | 4.2 | nt
Cc1nnc(SCC(=O)c2ccc([N+](=O)[O-])cc2)s1 | -0.1 | -0.3 | 8.4 | -15.4 | -0.7 | -12.8 | nt
Cc1nn(C)c(Sc2ccccc2N)c1[N+](=O)[O-] | 152.8* | 0.6 | 0.3 | 97.8* | 70.6* | -16.1 | 52.5*
N#CC(Sc1ccccn1)c1ccc(Cl)cc1 (stereo not drawn) | 5.5 | 0.7 | -3.7 | 22.5 | 46.2* | -2.0 | 35.4*
Cc1ccc(C(=O)/C=C/c2ccc(-c3ccc(C)cc3)o2)cc1 | 2.6 | -2.8 | 17.6 | nt | 49.6* | 13.9 | 6.2
CCOC(=O)Cc1ccc(Nc2nc3cc(-c4sccc4C)sc3c(=O)n2C)cc1 | nt | nt | 9.9 | nt | 5.8 | -1.2 | nt
CC1=C(C(=O)O)N2C(=O)C(NC(=O)c3nn(C)cc3[N+](=O)[O-])C2SC1 (stereo not drawn) | 17.4 | 2.5 | 1.1 | -6.6 | 33.4* | 0.5 | 44.2*
COc1cc(OC)cc(C2=Cc3ccc(OC)cc3C(CC(C)=O)N2c2ccc(-c3cccs3)cc2)c1 (stereo not drawn) | nt | nt | 10.5 | nt | -1.2 | -13.8 | nt
COC(=O)c1cc(-c2ccc(C)c3ccccc23)c(=O)n2c1CCC2 | nt | nt | 1.2 | nt | -1.3 | nt | nt
COc1ccc2cc(CN(C)C(=O)CN3C(=O)NC4(CCCC4)C3=O)ccc2c1 | nt | nt | 2.0 | nt | -3.0 | 4.7 | nt
Cn1c(=O)c(NC2CCCCC2)c2c3c(cccc31)C(=O)c1ccccc1-2 | nt | nt | -135.2 | nt | 77.2* | 3.2 | 40.5*
CCN(C(=O)CSc1nnc(-c2cccc(Cl)c2)n1N)c1c(N)n(Cc2ccccc2)c(=O)[nH]c1=O | 10.3 | nt | -0.1 | nt | 31.5* | -5.1 | 37.7*
Cc1ccc(/C=N/n2c(COc3ccccc3)n[nH]c2=S)s1 | -4.2 | 2.3 | 21.9 | 8.0 | 27.3* | -12.8 | 3.6
c1cc(C2CCCCC2)ccc1Oc1nc(N2CCOCC2)nc(N2CCOCC2)n1 | -9.6 | 0.0 | -2.0 | -1.8 | 1.8 | 4.7 | nt
C/C(=N\NC(=S)NCCc1ccccc1)c1cccs1 | -0.2 | 2.1 | -0.3 | -0.7 | 29.3* | 1.0 | 11.8
CCN(CC)C(=O)CSc1nnc([C@@H](N)Cc2ccccc2)o1 | 8.6 | -5.1 | -0.8 | -7.0 | 3.8 | -4.2 | nt
Cc1ccc(N2C(=O)N(CC(=O)Nc3ccc(C)cc3[N+](=O)[O-])C(=O)C2C)cc1 (stereo not drawn) | -1.3 | -0.1 | -2.2 | 1.8 | -2.5 | -1.7 | nt
N#Cc1ccc2sn(-c3ccccc3)c(=O)c2c1 | nt | nt | 1.5 | nt | 87.5* | 34.1* | 98.4*
CC(=N)c1c(O)cc(C)oc1=O | -2.9 | nt | 0.0 | nt | -1.8 | -0.1 | nt
CCOC(=O)c1c(C)n(C)c2ccc(OCC(O)CNC(CC)CO)cc12 (stereo not drawn) | ? | -0.6 | -0.6 | 0.4 | -2.7 | 2.7 | nt
CC[C@H](CCCc1ccc(F)cc1)CN(Cc1ccc(OC)cc1)S(=O)(=O)c1ccc(C)cc1 | nt | nt | 3.9 | nt | 0.5 | nt | nt

Screening results (PubChem BioAssay)
